This passage reports Potency results from PubChem BioAssay AID588342 (National Center for Advancing Translational Sciences (NCATS), 2011).

Screen size: about 360,000 compounds; about 25,000 (6.9%) were called active. Not shown: some 9% with an inconclusive outcome. Calls follow the shape of the dose curve; as a rule, active = well fitted inhibition curve with a large enough effect; inconclusive = small, poorly fitted or top-dose-only effect; inactive = flat fitted curve, though single readings scatter. Shown is part of a subset that was picked to be rich in actives. Entries that show only a call come without a potency.
Potency is read from the fitted curve at half-maximal effect.

The test deals with Luciferin 4-monooxygenase (Photinus pyralis) (UniProt P08659). In words: qHTS profiling assay for firefly luciferase inhibitor/activator using purifed enzyme and Km concentrations of substrates (counterscreen for miR-21 project). Also: nearly all actives have a fitted effect of over 55% in size. The following applies: purified FLuc, luminescence inhibition; series mostly up to 57.5 µM. An outline of the steps: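 Purified P. pyralis luciferase, 10 nM final, with Km-level 10 uM D-luciferin and 10 uM ATP in 50 mM Tris acetate pH 7.5, 10 mM Mg acetate, 0.01% Tween-20, 0.05% BSA; 6-point qHTS titration about 60 µM downward; luminescence read.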
Chain of Luciferin 4-monooxygenase (Photinus pyralis) (P08659 whole entry, looked up): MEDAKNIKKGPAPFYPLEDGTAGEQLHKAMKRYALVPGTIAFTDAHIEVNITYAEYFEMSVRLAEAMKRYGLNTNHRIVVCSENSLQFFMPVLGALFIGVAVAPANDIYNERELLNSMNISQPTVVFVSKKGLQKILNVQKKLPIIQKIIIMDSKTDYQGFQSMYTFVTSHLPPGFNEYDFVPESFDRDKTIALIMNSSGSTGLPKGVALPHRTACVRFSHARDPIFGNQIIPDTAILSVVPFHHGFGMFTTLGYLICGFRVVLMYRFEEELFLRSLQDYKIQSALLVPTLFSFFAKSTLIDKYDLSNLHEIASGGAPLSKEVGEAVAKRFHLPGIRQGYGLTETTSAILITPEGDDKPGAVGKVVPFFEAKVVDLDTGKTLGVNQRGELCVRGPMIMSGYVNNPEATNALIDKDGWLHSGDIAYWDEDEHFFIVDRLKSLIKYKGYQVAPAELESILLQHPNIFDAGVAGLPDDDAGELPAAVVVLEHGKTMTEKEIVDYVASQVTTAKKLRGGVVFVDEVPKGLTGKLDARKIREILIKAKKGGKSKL
(In general: qHTS replaces the single test concentration by a dilution series.)
Regarding `Cn1c2cc(B(O)O)sc2c2cnn(Cc3ccccc3F)c(=O)c21`, the Potency entry is “inactive”.
Regarding `CNC(=S)N/N=C/c1cn(Cc2ccc(C)cc2)c2ccccc12`, the Potency result is “inactive”.
Regarding `Cc1ccc(-c2nc(C#N)c(NCCCn3ccnc3)o2)cc1`, the Potency was 21.3 µM (active).
Consider `Cc1nn(CC(=O)Nc2ccc(F)cc2)c(=O)c2ccccc12`, for which the Potency result was “inactive”.
Consider `O=C(CCn1c(=O)c2ccccc2n(Cc2ccc(Cl)cc2)c1=O)NCc1ccc2c(c1)OCO2`, for which the Potency entry is “inactive”.
With `CN(C)c1nnnn1-c1ccc(Cl)cc1` the entry was “inactive”; with `COc1cccc(NC(=O)CSc2nnc(-c3cccnc3)o2)c1`, “inactive”.
In the case of `Cc1cc(C)n2nc(C(=O)OCC(=O)N(C)CC(=O)Nc3ccc(F)cc3)nc2n1`, the Potency entry was “inactive”.
Next, `CCOC(=O)c1ccc(NC(=S)Nc2cc(C)cc(C)n2)cc1`: “inactive”; `COc1ccc(CNC(=O)C2CCN(C(=O)c3ccccc3)CC2)cc1`: “inactive”; `COc1ccc(CCNC(=O)c2cc(=O)c3c(C)cc(C)cc3o2)cc1OC`: “inactive”.
With `O=C(Nc1ccon1)c1cccc(Cl)c1`, the Potency entry is “inactive”.
Take `CCCc1cc(=O)oc2c(C)c(OCC(=O)N3CCC(C(=O)O)CC3)ccc12`: the Potency entry was “inactive”.
`COc1ccccc1CNC(=O)NCc1noc2ccc(C)cc12`: the Potency result was “inactive”.
As to `Cc1ccccc1N1CCN(Cc2nc(Cc3ccccc3F)no2)CC1`, the Potency result was “inactive”.
For `CCOC(=O)C(=O)Nc1nc(-c2ccccc2)c(CC)s1`, the Potency result is “inactive”.
With `O=C(NC(=S)Nc1ccccc1C(=O)O)c1ccc(-c2ccc(Br)cc2)o1`, the Potency was 26.9 µM (active).
Turning to `CCCN(CCC)CCNC(=O)c1ccc2c(c1)NC(=O)C(CS(=O)(=O)Cc1cccc(Br)c1)N2` (stereo not given), the Potency result is “inactive”.
With `N#Cc1c(NC(=O)CCCl)sc2c1CCCCC2`, the Potency entry was “inactive”.
As for `O=C(NCCOc1ccccc1)c1ccccc1`, the Potency is 4.78 µM (active).
On to `Cc1ccc2cccc(NC(=O)C(C)Oc3ccc(C)c(C)c3)c2n1` (stereo not given), for which the Potency result is “inactive”.
Regarding `CCOc1ccc(N(C)S(=O)(=O)c2cc(-c3cnc(C)o3)ccc2OC)cc1`, the Potency result is “inactive”.
In the case of `CCCN(CC(=O)Nc1ccccc1C)C(=O)c1ccc2[nH]c3c(c2c1)CC(C)CC3` (stereo not given), the Potency result is “inactive”.
Next, `COCCNC(=O)c1cc(-c2cccc(Cl)c2)on1`: “inactive”; `CCOC(=O)c1cc2cc(C)ccc2[nH]1`: 12 µM (active); `C/C(=N/NC(=O)c1ccncc1)c1ccc2c(c1)OCO2`: “inactive”.
In the case of `CCOC(=O)COc1cc(O)c2c(=O)cc(-c3ccccc3)oc2c1`, the Potency result is “inactive”.
For the compound `Cc1ccc2c(c1)c1c(c(=O)n(-c3ccccc3)c(=O)n1CC(=O)c1ccc(Cl)cc1)n2C`, the Potency entry is “inactive”.
Next, `O=C(O)C(c1ccccc1)N1C(=O)/C(=C\c2ccc(-c3cccc(Cl)c3)o2)SC1=S` (stereo not given): “inactive”.
Turning to `O=C1CN(C(=O)Nc2ccccc2C(F)(F)F)C(c2ccccc2)c2c(sc3c2CCCC3)N1` (stereo not given), the Potency result was “inactive”.
